# Results from PubChem BioAssay AID686970 (National Center for Advancing Translational Sciences (NCATS), 2013).
# Screen size: about 360,000 compounds; about 6,000 (1.7%) were called active. Inconclusive results (about 8%) are left out. The entries come from a sample that favours actives as a whole. Values without a mark were called inactive. Calls follow the shape of the dose curve; as a rule, active = well fitted cell-killing curve with a large enough effect; inconclusive = small, poorly fitted or top-dose-only effect, or effect the other way; inactive = flat fitted curve, though single readings scatter.
# Assay: qHTS for induction of synthetic lethality in tumor cells producing 2HG: qHTS for the HT-1080-NT fibrosarcoma cell line;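 also: NT is the 2HG producing partner of a matched IDH1 knockdown line; nearly all actives have a fitted effect of over 55% in size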;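 as to activity, negative = less viability: 0% = DMSO-treated cells and -100% = media-only wells without cells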
# Conditions: HT-1080-NT fibrosarcoma viability, CellTiter-Glo ATP luminescence, 48 h; series mostly up to 46.1 µM; activity, negative = less viability: at the top concentration
# Summary of the method: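 Read-out is CellTiter-Glo luminescence after 10 minutes at room temperature, following 48 hours' compound treatment of HT-1080-NT cells (750 cells/well, RPMI, 5% FBS, 37 degrees C).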
# Potency is read from the fitted curve at half-maximal effect.
Compound,"activity, negative = less viability [%]",Potency
O=S1(=O)CC(N2CCC(Cc3ccccc3)CC2)CN1Cc1ccccc1 (stereo unspecified),2.96,–
O=C1[C@H]2[C@@H](c3ccc(C(F)(F)F)cc3)N[C@]3(CCCN(Cc4ccc(Cl)cc4)C3=O)[C@H]2C(=O)N1Cc1ccccc1,-17.1,–
COc1cc(NC(=O)C2=C(C)OCCS2)c(Cl)cc1C(=O)NCCCN1CCCC(C)C1 (stereo unspecified),-6.88,–
COC(=O)[C@]12CCCCC=C1N(Cc1ccc(Cl)cc1Cl)C(=O)[C@H](CC(=O)NCc1cccc3ccccc13)C2,-25.6,–
Cn1c(=O)c2cc(NC(=O)NCCc3cccs3)ccc2n1Cc1cccc(C(F)(F)F)c1,2.3,–
O=C(NCc1ccccc1)C1c2ccccc2OCC(=O)N1C1CC1 (stereo unspecified),20.8,–
COc1cccc(-c2cc3nc(NCc4ccccc4OC)n(C)c(=O)c3s2)c1,2.39,–
Cc1ccccc1S(=O)(=O)NC(=O)C1(C)CCN1C(=O)C1(c2ccccc2)CCCC1 (stereo unspecified),13.7,–
O=C1c2ccccc2-c2ccccc2NC1O (stereo unspecified),4.51,–
COc1ccc(C(C(=O)NC2CCCCC2)N(C(=O)c2snc(C(N)=O)c2N)c2ccccc2OC)cc1 (stereo unspecified),-16,–
CN(NC(=O)c1ccccc1F)c1nc(C(F)(F)F)nc2ccccc12,–,0.291 µM (active)
O=C(NN=Cc1ccccc1)c1ccccc1,25.1,–
CC1(C(=O)Nc2ccc3c(c2)OCCO3)CN(S(C)(=O)=O)CC(=O)N1Cc1cccc(F)c1 (stereo unspecified),0.746,–
CS(=O)(=O)Nc1cccc(-c2cn3ccccc3n2)c1,23.4,–
COc1ccc2oc(=O)cc(-c3cc4ccccc4o3)c2c1,-5.9,–
CCCNC(=O)C1(C)CCN1C(=O)Cc1ccc(-c2ccccc2)cc1 (stereo unspecified),3.66,–
c1ccc2c(c1)nnn2-c1ccncc1,-1.78,–
COc1cccc(CNc2nc(NCc3ccccc3OC)nc3ccsc23)c1,–,23.1 µM (active)
O=S(=O)(O)c1nc2ccccc2n1Cc1ccc(Cl)cc1Cl,-0.293,–
Cc1cc(C)cc(NS(=O)(=O)Cc2ccccc2)c1,-3.43,–
Cc1sc2ccccc2c1CNC[C@H]1O[C@@H](n2ccc(=O)[nH]c2=O)[C@H](O)[C@@H]1O,21.8,–
CN(Cc1ccccc1)C(=O)[C@@H]1CCCN1C(=O)[C@@H]1CCCN1C(=O)c1c(F)cccc1F,24.6,–
O=C1CC[C@@H](C(=O)N2CSC[C@@H]2C(=O)Nc2ccc(C(F)(F)F)cc2)N1,-0.302,–
COc1ccc(C)cc1S(=O)(=O)N1CCN(S(=O)(=O)c2cc(C(=O)O)ccc2C)CC1,-3.18,–

Compound,"activity, negative = less viability [%]",Potency
Cc1cccc(N(CC(=O)N2CCCC2)S(C)(=O)=O)c1C,9.09,–
CCCCN1C[C@H](c2ccc(Br)cc2)[C@@H](CC(=O)Nc2ccc(Br)cc2)C1=O,-4.62,–
COc1ccc(NS(=O)(=O)c2ccc(N3CCOCC3)c(NC(=O)/C=C/C(=O)O)c2)cc1,10.2,–
COC(=O)C[C@@H]1C=C[C@@H](NC(=O)c2ccc3c(c2)OCO3)[C@@H](CO)O1,12.5,–
O=C(CCN1CCCCC1)Nc1ccc(F)c(F)c1,-0.559,–
CCCCCCNC(=O)O[C@H]1CN(C(=O)OC(C)C)N(C(=O)OC(C)C)[C@@H]2CN(S(=O)(=O)c3ccc(C)cc3)C[C@]12O,–,20.6 µM (active)
COc1cccc(-c2cccc(NC(=O)C3CCN(C4CCC4)CC3)c2)c1,13.2,–
c1ccc(C(c2ccccc2)N2CCN(Cc3nnnn3C3CCCCC3)CC2)cc1,-0.131,–
O=C(NC(Nc1nc2ccc([N+](=O)[O-])cc2s1)(C(F)(F)F)C(F)(F)F)c1ccccc1,–,5.17 µM (active)
COC(=O)[C@@]12C[C@@H](CC(=O)N3CCCCC3)C(=O)N(Cc3ccc4c(c3)OCO4)C1=CCC(C)(C)C2,-21.7,–
O=C(Nc1cc(Br)ccc1F)c1nc[nH]c1C(=O)NCc1ccccc1,-4.69,–
COc1cccc(NC(=O)COC(=O)CCOc2ccccc2OC)c1,-0.605,–
CCOC(=O)C1=CC[C@@H](c2ccccc2)N(S(=O)(=O)c2ccc(C)cc2)[C@H]1c1cccc(OC)c1,5.72,–
CCOC(=O)C1CCCN(C(=O)c2cc(-c3cccs3)oc2C)CC1 (stereo unspecified),-4.19,–
CCCCCc1c(Cc2ccccc2)ncn1CCc1ccccc1OC,–,18.4 µM (active)
Cc1ccc(Cc2c(-c3ccc(Cl)cc3)nc3c4ccccc4ccn23)cc1,-19,–
C=C1C(=O)[C@]23C[C@H]1CCC2[C@@]1(C)C(C[C@@H]3O)[C@](C)(C(=O)O)CC[C@@H]1O (stereo partly specified),–,18.4 µM (active)
COc1ccc(OC)c(NC(=O)C2CCCN2S(=O)(=O)c2ccc3c(c2)CC(C)N3C(C)=O)c1 (stereo unspecified),1.98,–
Cc1nn(C)c(C)c1NS(=O)(=O)c1ccc(OC(F)(F)F)cc1,-7.69,–
Cc1cc(C)nc(S/C=C/C(=O)c2ccccc2)n1,–,5.17 µM (active)
CC1(C)CCc2cc(S(=O)(=O)N3CCN(c4nc(-c5cccs5)nc5ccccc45)CC3)ccc2O1,21.5,–
CCCC(=O)N1CCC1(C)C(=O)NCc1ccc(C(C)C)cc1 (stereo unspecified),3.57,–
Cc1nnc(SC(C)C(=O)c2c[nH]c3ccccc23)n1C1CC1 (stereo unspecified),-1.34,–
Cc1ccc(NC(=O)Cn2nnc(C(=O)NCc3ccco3)c2N)c(C)c1,–,20.6 µM (active)

Compound,"activity, negative = less viability [%]",Potency
CCOC(=O)C(C)n1cnc2c(nnn2-c2cccc(OC)c2)c1=O (stereo unspecified),11.1,–
COc1ccc(CN2CCC(C)(Oc3cccc(F)c3)C2)c2ccccc12 (stereo unspecified),-21.7,–
Cc1ccc(-c2nc3ccc(Br)cn3c2Cc2ccccc2C(F)(F)F)cc1,-23.8,–
CS(=O)(=O)c1cccc(-c2ccc3nncn3c2)c1,19,–
Cc1cc2oc(=O)cc(CN(C)Cc3ccccc3)c2cc1Cl,2.42,–
Clc1ccc2nc(-c3ccccc3)nc(C(Cl)Cl)c2c1,–,4.61 µM (active)
CC1(C(=O)NCc2ccccc2)CN(S(C)(=O)=O)CC(=O)N1CC(F)(F)F (stereo unspecified),20.3,–
CN(C)CCNC(=O)Nc1cccc(Cl)c1Cl,-8.51,–
CCOC(=O)N1CCN(C(c2ccnc3ccccc23)c2nnnn2-c2c(C)cccc2C)CC1 (stereo unspecified),-2.12,–
Cc1cccc(C)c1NC(=O)C(c1cccc(F)c1)N1CCN(C)CC1 (stereo unspecified),5.7,–
CN1OC[C@@H]2CN(S(=O)(=O)c3cccc4ccccc34)[C@H](c3ccc(N4CCCCC4)cc3)C[C@@H]21,-19.7,–
Cc1ccc(C)c(S(=O)(=O)N2CCN(c3ncnc4sccc34)CC2)c1,–,5.8 µM (active)
Cc1ccccc1NC(=O)CSc1nc2ccc(Nc3nc(N4CCOCC4)nc(N4CCOCC4)n3)cc2s1,-0.829,–
CCCCNC(=O)OC1CC2CC1[C@H]1CCCCN1C2=O (stereo partly specified),11.3,–
COc1ccccc1NC1=NC(c2ccc(Cl)cc2)N=C(N)N1 (stereo unspecified),–,10 µM (active)
COc1ccc(CC(=O)NC2CCSc3ccccc32)cc1OC (stereo unspecified),0,–
CNS(=O)(=O)c1ccc2c(c1)[nH]c(=S)n2C,1.17,–
CC(C)C[C@H]1CN([C@@H](Cc2ccccc2)CN2CCC[C@@H]2CN2C(=O)C(=O)NC[C@@H]2Cc2ccc(O)cc2)C(=O)C(=O)N1CCc1ccccc1,7.9,–
CN(C)CCCN(C(=O)c1ccc(S(=O)(=O)N2CCCCCC2)cc1)c1nc2ccc(Br)cc2s1,–,18.4 µM (active)
CCOC(=O)[C@]12CCCC=C1N(CCC1=CCCCC1)C(=O)[C@H](CC(=O)N1CCSCC1)C2,0,–
CCc1ccccc1NC(=O)[C@@H]1CCC(=O)N1C1OC(=O)c2c1ccc(OC)c2OC (stereo partly specified),0,–
CCOc1cccc(-n2nnnc2-c2ccc(OC)cc2)c1,–,5.8 µM (active)
CN(C)C(CNC(=O)Cc1ccc([N+](=O)[O-])cc1)c1ccccc1 (stereo unspecified),-3.4,–
Cc1ccc(C(O)c2ncc(-c3ccccc3F)[nH]2)cc1F (stereo unspecified),1.03,–

Compound,"activity, negative = less viability [%]",Potency
COc1ccc(-c2ccc(C(=O)NC(C)C)c3occc23)c(C)c1,4.35,–
COc1ccc(CN2C[C@H]3CON(C)[C@H]3C[C@H]2c2ccc(-c3cccc(F)c3)cc2)cc1,-27.7,–
CN(c1ccccc1)S(=O)(=O)c1cc(C(=O)Nc2nc3ccccc3[nH]2)ccc1Cl,-2.94,–
C/C(=N\Nc1ccc(Cl)nn1)c1ccccc1O,–,0.731 µM (active)
O=C(c1cc2cc(F)ccc2[nH]1)N1CCN(c2ccc(F)cc2)CC1,3.63,–
CCc1ccc2nc(N(CCCN(C)C)C(=O)c3ccc4c(c3)OCCO4)sc2c1,–,20.6 µM (active)
Nc1[nH]c(C(=O)c2ccccc2)c(-c2ccc(Br)cc2)c1C(=O)NC1CC1,0.942,–
O=C(CC(CC(=O)c1ccccc1)c1ccco1)c1ccccc1,-6.49,–
Cc1cccc(NC(=O)c2nc(S(=O)(=O)Cc3ccccc3)ncc2Cl)c1,–,6.51 µM (active)
Cc1ccc(-c2nc3ccccn3c2Nc2ccc(F)cc2)o1,1.52,–
COc1ccc(OC)c(NC(=O)C2(C)CCN2C(=O)Cc2ccccc2)c1 (stereo unspecified),3,–
CCCCC(=O)Nc1ccc(C(=O)Nc2cc(C(F)(F)F)ccc2Cl)cc1,–,16.4 µM (active)
Cc1cc(N)n2nc(-c3ccc(C(C)(C)C)cc3)cc2n1,–,16.4 µM (active)
NC(=O)c1ccccc1N(Cc1ccccc1)S(=O)(=O)c1ccccc1,2.72,–
CCCCN(CCCC)CCC(O)c1cc2c(Cl)cc(Cl)cc2c2cc(C(F)(F)F)ccc12 (stereo unspecified),–,14.6 µM (active)
CCCNC(=O)C1(C)CCN(Cc2ccc(Cl)c(Cl)c2)C1 (stereo unspecified),-12.1,–
CCOC(=O)C1=CCC(c2ccc(F)cc2)N(S(=O)(=O)c2ccc(C)cc2)C1 (stereo unspecified),-28.5,–
CC(NC(=O)c1ccccc1)C(=O)Nc1ccccc1 (stereo unspecified),7.26,–
CC(C)c1ccc(CC(=O)N2CCC2(C)C(=O)NS(=O)(=O)c2ccc(C(C)(C)C)cc2)cc1 (stereo unspecified),2.38,–
CCOC(=O)c1cc(-c2sc(NC(=O)c3ccccc3)nc2C)n(Cc2ccccc2)n1,-27.9,–
COC(=O)c1sc(-c2ccc(C(C)(C)C)cc2)cc1NC(=O)/C=C/C(=O)O,–,11.6 µM (active)
CCCCOCCCNC(=O)C[C@@H]1C[C@@]2(C(=O)OCC)CCCC=C2N(CCC2=CCCCC2)C1=O,–,16.4 µM (active)
CC[C@@H]1CC2=C(C(=O)OC(C)(C)O2)[C@@H](CC)O1,20.4,–
Cc1ccc(NC(=S)N(CCCN2CCCC2)Cc2cccn2Cc2ccc(Cl)cc2)cc1,–,23.1 µM (active)
